Screens from PubChem BioAssay.
ARNT TACC3 PPI: disrupts binding between human ARNT and TACC3; inhibition, % at 9.99 µM; AlphaScreen His-ARNT PAS-B/GST-TACC3 binding, luminescence; TACC3 fragment carries E629A point mutation; 0.66% of 390,000 active;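 active = mean inhibition of replicates at least 50% and at least half of replicates each reaching 50%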;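 also: 0% = complete ARNT plus TACC3 wells and 100% = ARNT alone without TACC3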
NSD2 HMT inh: NSD2 (human) methyltransferase inhibition; O96028; NSD2 peptide methylation, AlphaScreen, 120 min; inhibition, % at 12.5 µM; 0.54% of 310,000 active; in the data active = inhibition above about 50%
Target sequence (O96028 whole entry, looked up): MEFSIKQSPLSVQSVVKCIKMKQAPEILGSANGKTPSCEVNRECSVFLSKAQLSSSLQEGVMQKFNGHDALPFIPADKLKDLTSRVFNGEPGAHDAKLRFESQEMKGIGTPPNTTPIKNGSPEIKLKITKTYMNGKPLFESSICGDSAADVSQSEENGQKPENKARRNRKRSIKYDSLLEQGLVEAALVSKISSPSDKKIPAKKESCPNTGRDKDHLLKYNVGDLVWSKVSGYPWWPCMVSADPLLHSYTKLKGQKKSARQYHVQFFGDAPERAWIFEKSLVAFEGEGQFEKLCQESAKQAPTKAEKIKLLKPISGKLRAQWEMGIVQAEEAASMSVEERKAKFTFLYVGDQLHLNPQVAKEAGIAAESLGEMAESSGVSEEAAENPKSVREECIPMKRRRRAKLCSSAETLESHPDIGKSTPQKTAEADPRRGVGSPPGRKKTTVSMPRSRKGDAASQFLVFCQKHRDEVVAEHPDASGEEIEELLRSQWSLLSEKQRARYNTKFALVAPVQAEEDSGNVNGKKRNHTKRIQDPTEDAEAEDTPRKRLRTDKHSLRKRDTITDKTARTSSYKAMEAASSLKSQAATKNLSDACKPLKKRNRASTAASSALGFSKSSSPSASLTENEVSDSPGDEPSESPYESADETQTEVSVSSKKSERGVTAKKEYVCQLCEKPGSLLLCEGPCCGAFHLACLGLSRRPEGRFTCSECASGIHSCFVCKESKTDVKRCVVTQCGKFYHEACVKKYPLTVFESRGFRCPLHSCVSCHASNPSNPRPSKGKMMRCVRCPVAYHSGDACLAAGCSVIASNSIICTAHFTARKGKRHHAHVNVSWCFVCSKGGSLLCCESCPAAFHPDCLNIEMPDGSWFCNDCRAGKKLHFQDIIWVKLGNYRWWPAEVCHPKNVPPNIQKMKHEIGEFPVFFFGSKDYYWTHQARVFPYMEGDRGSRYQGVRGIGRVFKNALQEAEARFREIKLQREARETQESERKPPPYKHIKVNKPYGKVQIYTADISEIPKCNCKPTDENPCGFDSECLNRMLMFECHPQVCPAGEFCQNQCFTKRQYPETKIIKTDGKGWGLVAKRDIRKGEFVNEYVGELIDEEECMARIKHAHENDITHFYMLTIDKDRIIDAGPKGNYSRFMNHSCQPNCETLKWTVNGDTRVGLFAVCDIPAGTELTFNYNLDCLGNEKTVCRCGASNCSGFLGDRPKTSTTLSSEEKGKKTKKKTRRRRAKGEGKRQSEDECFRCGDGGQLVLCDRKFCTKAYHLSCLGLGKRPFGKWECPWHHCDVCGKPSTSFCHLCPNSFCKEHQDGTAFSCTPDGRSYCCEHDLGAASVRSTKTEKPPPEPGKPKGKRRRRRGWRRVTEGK
SIRT5 block: blocks human SIRT5 desuccinylation of peptide; Q9NXA8; Purified SirT5, succinyl-peptide AMC, trypsin-coupled fluorescence; inhibition, % at 15 µM; 1.1% of 330,000 active; in the data active = inhibition above about 15%
PfHsp90 set2: inhibits growth of yeast expressing Plasmodium falciparum Hsp90. AID 504621. inhibition, % at 9.4 µM. 0.32% of 310,000 active. S. cerevisiae expressing PfHsp90, BacTiter-Glo ATP, 48 h; yeast lacking PDR1 and PDR3 efflux regulators;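 active = every replicate shows inhibition above about 80%, whatever the replicate mean, limit read from the data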;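 also: 0% = DMSO neutral controls and 100% = 20 µM radicicol positive controls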
CASP6 VEID inh: caspase-6 (human) enzyme inhibition. purified caspase-6, Z-VEID-R110 cleavage fluorescence. 0.53% of 350,000 active. inhibition, % at 12.5 µM. AID 686996;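 active = mean inhibition across replicates at least about 35%, with every replicate also reaching that limit, limit read from the data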;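 also: 0% = median of neutral control wells and 100% = no fluorescence left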
* hit, by the source's call; x = no result shown; ! = not confirmed by another sample. Rows were chosen to be rich in hits. Some 2.1% of all compounds tested hit in one or more screens of this group.

SMILES	ARNT TACC3 PPI	NSD2 HMT inh	SIRT5 block	PfHsp90 set2	CASP6 VEID inh
COCC(=O)N1C[C@@H](C)[C@@H](OC)CN(C)C(=O)c2cc(NC(=O)c3cc(C)on3)ccc2OC[C@H]1C	-4.4	x	19.2*	x	3.4
O=C(NNC1=C(C(=O)C(F)(F)F)CCC1)c1ccccc1O	63.2*	11.8	x	14.5	x
CC(C)N=c1scc(-c2cccs2)n1/N=C/c1ccc(O)c(O)c1O	58.7*	10.7	x	105.7*	x
CCN(CC)C(=O)CSc1nc2ccccc2c(=O)n1CC	-1.0	2.0	x	-11.1	x
O=C(C[C@H]1CC[C@@H]2[C@H](COC[C@H](O)CN2C(=O)Nc2ccc(F)cc2)O1)NC1Cc2ccccc2C1	1.0	x	0.0	x	1.9
COc1ccc([Si](C)(C)[C@H]2[C@H](CCO)O[C@@]3(C(=O)N(Cc4ccccc4)c4ccc(N5CCC5=O)cc43)[C@@H]2C)cc1	-9.9	x	17.3*	x	3.1
Cc1ccc(S(=O)(=O)N(C)C[C@@H]2OCCCC[C@@H](C)Oc3ccc(N(C)C)cc3C(=O)N([C@H](C)CO)C[C@H]2C)cc1	5.6	x	-0.2	x	-1.6
O=C(OCC(=O)N1CCN(C(=O)c2ccco2)CC1)c1cc(-c2ccc(F)cc2)nc2ccccc12	3.4	-0.7	x	40.8	x
COc1ccc(CN(C)CC(=O)Nc2sc3c(c2C#N)CCC3)c(OC)c1	8.1	-2.1	15.3*	-13.9	-1.1
Cc1ccc(C(=O)N/N=C\c2cccc(OC(=O)c3cccc(F)c3)c2)cn1	-3.6	-6.3	0.3	-3.1	2.7
O=C(CCN1CCCCC1)NCC[C@H]1CC[C@H](NC(=O)C2CCOCC2)[C@@H](CO)O1	-6.1	x	0.6	x	-0.8
O=C(N[C@@H]1CC[C@@H](CCn2cc(C3CC3)nn2)O[C@H]1CO)c1cccnc1	-16.7	x	-0.3	x	1.0
Cc1ccc(C(=O)N/C(=C/c2ccco2)C(=O)NCCCn2ccnc2)cc1	49.2*	0.2	x	-11.9	x
O=C(Nc1ccccc1F)N1C[C@@H]2N[C@H](C1)C2c1ccc(/C=C/c2ccccc2)cc1 (stereo partly specified)	x	x	26.9*	x	-1.3
Cc1nonc1C(=O)N/N=C/c1ccc(O)cc1O	66.0*	1.0	0.8	5.0	-4.0
CCOc1ccc2nc(SCC(=O)Nc3cc(C)on3)c(C)cc2c1	-4.6	-1.6	80.9*	-12.1	6.2
Cc1cccc(C(=O)Nc2ccc(NC(=O)c3ccccc3)cc2)c1	3.4	-0.3	0.8	7.1	0.2
CC(C)(C)OC(=O)NOCC(=O)N(Cc1ccccc1)CC(O)COc1ccccc1 (stereo unspecified)	4.7	x	1.6	11.5	3.2
COc1cc(OC)cc(C(=O)Nc2nnc(-c3cccnc3)o2)c1	61.6*	0.4	2.1	0.1	-0.1
CCNC(=O)CSc1nnc(-c2cccs2)o1	-9.1	-7.3	17.8*	-15.7	2.8
CS(=O)(=O)Nc1ccc2c(c1)[C@H]1C[C@H](CC(=O)NCc3ccccc3)O[C@H](CO)[C@H]1O2	x	x	16.1*	x	0.2
O=C1Cc2ccccc2C(=O)N1c1cccc(Cl)c1	-3.5	1.2	2.7	-6.0	35.2*
CCS(=O)(=O)c1nc(S(=O)(=O)c2ccc(Cl)cc2)c(N2CCC3(CC2)OCCO3)s1	-1.2	0.1	-6.2	11.0	-0.5
O=C(O)C(O)Cc1c[nH]c2ccccc12 (stereo unspecified)	1.9	x	-2.7	26.0	-3.4
COc1ccccc1N1CCN(C(=O)C(C)CS(=O)(=O)c2ccc3c(c2)NC(=O)CS3)CC1 (stereo unspecified)	4.5	1.6	-0.4	20.5	68.2*
SMILES	ARNT TACC3 PPI	NSD2 HMT inh	SIRT5 block	PfHsp90 set2	CASP6 VEID inh
CCOCCCNC(=O)C1c2ccccc2Oc2ccccc21	0.7	-1.4	-6.3	-0.9	41.3*
Cc1cc(C)c2c(CN3CCOCC3)cc(=O)oc2c1	-2.2	-4.9	29.7*	-12.2	-0.1
CON(C)C(=O)CC(CNC(=O)OC(C)(C)C)c1ccc(Cl)cc1 (stereo unspecified)	0.5	x	21.5*	0.5	-1.0
Cc1ccc(S(=O)(=O)N(C)C[C@@H]2Oc3ncc(C#CC4(O)CCCC4)cc3C(=O)N([C@H](C)CO)C[C@@H]2C)cc1	-4.8	x	2.0	x	-2.1
CN(C)c1ccc(-c2cccc(C3CC=CC4C3C(=O)N(Cc3ccccc3)C4c3ccc(C(F)(F)F)cc3)c2)cc1 (stereo unspecified)	1.2	x	x	-31.2	x
O=C(Oc1cccc2cccnc12)c1ccco1	53.9*	-0.3	x	11.6	x
Cc1ccccc1S(=O)(=O)N1[C@@H]2CNC[C@H]1C2c1ccc(/C=C/c2ccccc2)cc1 (stereo partly specified)	x	x	4.4	x	1.1
CC(Sc1ccc(Cl)cc1)C(=O)Nc1ccc2c(c1)OCO2 (stereo unspecified)	14.1	13.9	x	27.7	x
CCOC(=O)c1c(C)c(C(=O)NCc2ccccc2OC)c(C)n1C	1.6	-0.4	1.2	x	0.4
O=C(NCC[C@@H]1CC[C@H](NC(=O)C2CCCCC2)[C@H](CO)O1)c1cc(Cl)cc(Cl)c1	x	x	-5.6	x	0.2
CCN(CC)C(=O)CSc1nc(-c2ccccc2)cc(=O)[nH]1	1.8	-2.7	-3.3	x	0.1
Cc1cccc(NC2=C(NC(=O)c3ccccc3)C(=O)c3ccccc3C2=O)c1	39.2*	49.3	x	-54.8	x
Nc1nccc(-c2ccc(-n3cnc4ccccc43)cc2)n1	0.2	-6.2	20.6*	2.1	1.1
O=C(Nc1ccc(F)cc1)N[C@@H]1CC[C@@H](CCNC(=O)c2ccccc2F)O[C@@H]1CO	x	x	-3.1	x	-0.5
COc1ccc2c3c([nH]c2c1)[C@@H](CO)N(C(=O)C1CC1)CC31CN(C(=O)c2ccncc2)C1	x	x	1.0	x	2.2
CCn1nc(C)c(/C=C/C(=O)Nc2ccc(C)cc2C)c1C	9.7	1.0	36.9*	6.7	0.2
CCN(CC)CCCOc1nc(C)nc2c1oc1ccccc12	1.3	64.5*	x	-2.6	x
Cc1cc(C)n(CC(=O)NNC(=O)COc2ccc(Cl)cc2Cl)n1	6.7	-1.8	15.3*	8.9	-0.3
CCOc1ccc(C(=O)NC2CCCCCCC2)cc1	-6.9	-3.3	-3.6	2.4	0.4
CCOC(=O)/C(C#N)=C/c1cccn1-c1ccc(Cl)cc1	x	0.8	-1.0	x	-1.7
NC[C@H](O)c1ccc(O)c(O)c1	7.3	x	0.1	-8.8	78.9*
Cc1csc(NC(=O)c2ccc(N3CCCC3=O)cc2)n1	15.3	-2.2	-2.3	18.6	-0.8
Oc1ccc(N=Nc2ccc3ccccc3c2)cc1	11.7	4.1	14.0	107.8*	-2.2
COc1cc(C(=O)NCCCc2nc3ccccc3n2Cc2cc(C)ccc2C)cc(OC)c1OC	-4.3	x	19.4*	-29.1	0.9
Cc1c(NS(=O)(=O)c2cc(C(=O)NCCN(C)C)ccc2Cl)c(=O)n(-c2ccccc2)n1C	-2.8	-0.7	-2.0	-13.7	42.3*
